This is part of a sample that, as a whole, favours compounds with a hit. Of some 79,000 tested, about 15% had one in any assay. Values without a mark were called inactive. Calls of active or inactive are those of the source. Rule as the data show it: active = growth inhibition above about 70%; inactive = the rest.
What was measured:
[1] = NCI Yeast Anticancer Drug Screen. Data for the rad50 strain (AID 155);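 also: 0% = growth of vehicle-only cultures of the same strain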; settings: S. cerevisiae rad50 strain growth inhibition; at 50.0 µM; stronger effect = higher value
In short: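 Genetically altered yeast (DNA repair pathway); compound treatment; growth inhibition vs vehicle ctrl.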

[2] = NCI Yeast Anticancer Drug Screen. Data for the mec2-1 strain (AID 157); settings: S. cerevisiae mec2-1 strain, at 50.0 µM, stronger effect = higher value
In short: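 mec2-1 yeast strain, carrying an alteration in DNA damage repair or cell cycle control, was exposed to compounds; growth inhibition was measured relative to vehicle-treated controls.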

[3] = NCI Yeast Anticancer Drug Screen. Data for the sgs1 mgt1 strain (AID 161);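 also: 0% = growth of cultures given vehicle only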; settings: S. cerevisiae sgs1 mgt1 strain, at 50.0 µM, stronger effect = higher value
In short: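 Compounds are added to genetically altered yeast, and growth is compared with cultures given vehicle alone to give percent inhibition.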

[4] = NCI Yeast Anticancer Drug Screen. Data for the cln2 rad14 strain (AID 165);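 also: 0% = growth equal to vehicle treated cultures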; settings: S. cerevisiae cln2 rad14 strain, at 50.0 µM, stronger effect = higher value
In short: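 Yeast carrying cln2 and rad14 alterations (cell cycle control and DNA damage repair) were exposed to compounds. Growth inhibition was measured against vehicle-treated controls.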

[5] = NCI Yeast Anticancer Drug Screen. Data for the bub3 strain (AID 167); settings: S. cerevisiae bub3 mutant strain, at 50.0 µM, stronger effect = higher value
In short: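 Yeast carrying a defined mutation is treated with each compound, and growth is compared with that of vehicle-exposed cells to give inhibition.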

[6] = NCI Yeast Anticancer Drug Screen. Data for the mlh1 rad18 strain (AID 175); settings: S. cerevisiae mlh1 rad18 strain growth inhibition; at 50.0 µM; stronger effect = higher value
In short: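 Growth inhibition of the yeast strain was measured after compound exposure and expressed relative to vehicle-treated controls. The strain carries defined defects in DNA damage repair.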

Compound | growth inhibition [1] | growth inhibition [2] | growth inhibition [3] | growth inhibition [4] [%] | growth inhibition [5] | growth inhibition [6] [%]
NC1Cc2cc(O)ccc2C1=O (stereo unspecified) | -5.95% | 22.2% | -3.35% | 20.2 | 22.8% | 0.7
C[N+]12C(=O)CC3OCC=C4C[N+]5(C)CCC6(c7ccccc71)C2C3C4CC65O (stereo unspecified) | -13.8% | -34.5% | -22% | 11.2 | -17.6% | -14.8
CC[C@H]1CN2CCc3cc(OC)c(OC)cc3[C@@H]2C[C@@H]1C[C@H]1NCCc2c1[nH]c1ccc(O)cc21 | -16.8% | 17.3% | -19.9% | -8.65 | -26.9% | 7.7
CC1OC(OC2C(O)C(O)C(O)C(O)C2O)C(N)CC1N=C(N)C(=O)O (stereo unspecified) | 12.5% | 3.6% | -18.1% | -34.5 | -0.35% | 23.6
CCN(CC)C(=S)[S][Pb]([CH2]C)([CH2]C)[CH2]C | 3.5% | 9.25% | 30.2% | 16.9 | -1.35% | 10.2
C/C=C1\C[C@@H]2C(OC)Nc3cc(O)c(OC)cc3C(=O)N2C1 (stereo partly specified) | 77.5% (active) | 70.7% (active) | 84% (active) | 56.9 | 81.3% (active) | 31.7
OCC(Br)CBr (stereo unspecified) | 40.9% | 0.35% | -3.6% | -62.6 | -11.7% | -4.5
CN(C)c1cccc(NC2=NCCO2)c1 | -21.3% | -24.5% | -27.7% | 7.35 | -20.4% | -14.6
Cc1cc(N)ccc1N | 7.15% | 11.2% | 14.2% | 4.25 | -6% | -2.9
Cc1ccccc1-n1c(/C=C\c2ccccn2)nc2ccccc2c1=O | 36.7% | 8.65% | 33.4% | 35.6 | 53.6% | 23.6
Cc1ccc([P+](=O)O)cc1Cl | -12.1% | -3.75% | -8.55% | -9.25 | 1.65% | -3
CC1CN1C(=O)NCCCCCCNC(=O)N1CC1C (stereo unspecified) | -17.7% | -0.2% | -2.95% | -38.7 | -5.55% | -28.6
C=COC(N)=O | 0.8% | -2.7% | 5.05% | -0.9 | 0.05% | -8.15
CCC1(c2ccc(C)cc2)C(=O)NC(=S)NC1=O | 6.1% | -8.15% | 17.2% | 28.6 | 14% | 11.8
Cc1nnn[n-]1.N.N.N.N.N.[Cl-].[Co+3] | 3.15% | -6.95% | -9.55% | 2.4 | -0.15% | -16.5
CCCCCCCCCCCCN(C)C | 45.4% | 28.7% | 35.9% | -6.2 | 29.1% | 37.9
COc1ccc(C(O)(C(=O)O)c2ccc(OC)c(OC)c2)cc1OC | 5.6% | -1.25% | -1.7% | -13.9 | 8% | 0.2
CN(C)C(=O)Sc1ccc(S(=O)(=O)F)cc1[N+](=O)[O-] | 65.5% | 36.9% | 76.7% (active) | 42.5 | 34.4% | 34.6
CC(=O)O[C@H]1CC[C@]2(C)C3=C([C@@H](OO)C[C@H]2C1(C)C)[C@]1(C)CC[C@H]([C@H](C)CCCC(C)C)[C@@]1(C)CC3 | 13.1% | 4.4% | 14.7% | 20.9 | 8.45% | 25.3
CCCCCCCCP(=O)(O)OP(=O)(O)OCC1OC(n2ccc(N)nc2=O)C(O)C1O (stereo unspecified) | -11.2% | -20.1% | -9.55% | 7.15 | -12.2% | -9
O=NNc1cccnc1 | -1.05% | -17.1% | -2.35% | 4.45 | -4.8% | -38

Reference: PubChem BioAssay (NCI)
